# Source: ChEMBL document CHEMBL4513216, “Probing the Open Global Health Chemical Diversity Library for Multistage-Active Starting Points for Next-Generation Antimalarials” (ACS Infect Dis, 2020)
# Out of some 69,000 compounds screened, about 8,600 (12%) showed an effect of 50% or more. The sample as a whole holds a higher share of strong results than the screen did.
# Tested on: Plasmodium berghei
# Experiment: Screen against P. berghei liver stage (PbLuc), transformed with Luciferase, at 10uM
# Format: functional, HepG2
# Settings: tested at 10 uM
row,SMILES,INHIBITION [%]
1,CC1(C(=O)NC2CCCC2)CN(c2cnccn2)CCO1 (centres undefined),12.3
2,Cc1ncnc2c1CCN(C(=O)Cc1cccc(F)c1)CC2,36.4
3,CC(C)c1ccc(OCC(=O)N(C)C)cc1,-11.2
4,O=C(NC[C@]12COC[C@H]1CN(Cc1cccnc1)C2)c1ccno1,29
5,CCC(=O)N1CCC2(CCN(Cc3cccc(F)c3)CC2)CC1,-6.97
6,O=S(=O)(N1CCOCC1)N1CCCC(c2ccccn2)C1 (centres undefined),15.99
7,CC(=O)N1CCC(c2ccnc(Nc3cnccn3)n2)C1 (centres undefined),50.6
8,O=C(CN1CCOC(Cn2cncn2)C1)NCc1cccs1 (centres undefined),34.05
9,CCOc1ccc(CN2CCN(CCOC)[C@@H]3CS(=O)(=O)C[C@@H]32)cc1,45.8
10,Cc1ccc2c(c1)OC(C)CN2C(=O)Cc1ccc(C)nc1 (centres undefined),59.1
11,CC(=O)c1cc(C(=O)N2CCC3(CC2)Nc2ccccc2NC3=O)cs1,20.3
12,O=C(NCc1ccnc(OCC(F)(F)F)c1)NCC1CCCO1 (centres undefined),-20.3
13,Cc1nc(C(C)C)ncc1C(=O)N1CCCC(N2CCCC2)C1 (centres undefined),26.8
14,CS(=O)(=O)NCC1CCCN(C(=O)c2cccc(F)c2)C1 (centres undefined),38.5
15,Cc1cc(C)nc(N2CCC(c3ccnc(N(C)C)n3)CC2)n1,75.9
16,Cc1ccc(-c2cc(C(=O)NCCN3CCCS3(=O)=O)[nH]n2)cc1,-8.15
17,COc1ccccc1Oc1cncc(C2CCCN(CC(N)=O)C2)n1 (centres undefined),20.8
18,CCn1ncc(CN2CCCC(n3c(=O)oc4ccccc43)C2)c1C (centres undefined),4.7
19,O=C(c1cc(C2CC2)nc2onc(-c3ccccc3)c12)N1CC[C@H](O)C1,28.5
20,O=C(O)CN1CCC(F)(F)C2(CCN(c3ccccn3)C2)C1 (centres undefined),-4.02
21,Cc1ccc(C2CN(CCCC#N)CCO2)c(C)c1 (centres undefined),-3.47
22,COc1ccc(Cl)cc1CNC(=O)CN1CCC2(CCOC2)C1 (centres undefined),39.6
23,CC(C)CC(=O)N1CCc2nc(N3CCOCC3)nc(NC(C)C)c2C1,52.9
24,CN1CCCc2cc(CNC(=O)c3cc[n+]([O-])cc3)ccc21,53.9
25,Cn1cccc1C(=O)NCc1cn2c(n1)CN(Cc1ccccn1)CC2,-37.6
26,CN(C)[C@@H]1CN(Cc2ccco2)C[C@@H]2CCCO[C@@H]21,-2.27
27,O=C(NCC1CCN(Cc2cc3ccccc3[nH]2)C1)C1CCCCC1 (centres undefined),54.1

row,SMILES,INHIBITION [%]
1,CC(C)OCCCNC(=O)CS(=O)(=O)Cc1ccc(C(C)C)cc1,7.67
2,CN(C)c1ccc(C(=O)NCCCc2ccccn2)cn1,62.8
3,O=C(CCc1ccsc1)N1CCCC(N2CCNC2=O)C1 (centres undefined),-5.26
4,O=C1c2c(O)cc(O)cc2O[C@@H](c2ccc(O)cc2)[C@@H]1O,70.8
5,Cc1nc(O)c2nnn(C[C@H]3CCCN3C(=O)c3cccs3)c2n1,31.6
6,CCCc1cncnc1N1CCC(NCCc2nc(O)cc(O)n2)CC1,8.23
7,O=S(=O)(c1ccccc1)N1CCC[C@]2(C[C@H](OCC3CC3)CO2)C1,19.4
8,Fc1ccc(OCCNCCn2cccn2)cc1,0.914
9,CNCC(=O)N1CCCC(c2cccc(Nc3nc(C)cc(C)n3)n2)C1 (centres undefined),33
10,CCOC(=O)[C@H]1CNC[C@@H]1C(F)(F)F,35.6
11,CCn1nc(CC(C)C)cc1C(=O)NCC(F)(F)F,15.4
12,CNS(=O)(=O)c1cccc(C(C)NCc2cccc(OC)c2)c1 (centres undefined),20.1
13,CCC(C)N(Cc1sccc1C)C(=O)c1ccc2cccnc2n1 (centres undefined),11.2
14,CC(C)CN1C(=O)c2ccc(C(=O)NCCc3c[nH]cn3)cc2C1=O,24.5
15,CCOc1ccc(NC(C)=O)cc1S(=O)(=O)Nc1cc(C)on1,54.2
16,CN(C)C(=O)CNC(=O)Nc1cccc(Cl)c1SC(F)F,23.2
17,CN(CC(=O)N1CCCCC1c1nc(C(C)(C)C)cs1)C1CC1 (centres undefined),-19.9
18,Cn1cc(-c2csc(N3CCCCCC3)n2)cn1,79.8
19,CC(=O)N1[C@H](Cn2cncn2)C[C@@H]2CN(C(=O)c3ccoc3)CC[C@@H]21,-22.1
20,O=C(CC1CCCC1)N1CCN2C[C@@H](CO)[C@H](c3ccccc3)[C@H]2C1,-16.4
21,CN(C)C(=O)c1nnc2ccc(N3CCOCC3)cc2n1,-13.9
22,CCCN1CC[C@@H]2[C@@H](CO[C@H]2CNC(=O)c2nccn2C)C1,34
23,NC(=O)c1cccc(C(=O)N2CCCC(n3ccnc3)C2)c1 (centres undefined),-31.5
24,c1cnc(N2C[C@H]3CCC[C@@H](CN4CCCC4)[C@H]3C2)nc1,9.97
25,CN(C)c1ccc2c(c1)CN(C(=O)c1c[nH]cn1)C2c1cnco1 (centres undefined),76.3
26,COc1ccc(C(=O)NCCCNc2ncccn2)c(OC)c1,30.8
27,CCN(C(=O)c1ccc2nnc(C3CCN(CCOC)C3)n2c1)C(C)C (centres undefined),34
